# Bioassay records as filed in PubChem.
# A selection: hits, their analogues and other compounds. The true share with any hit is near 9.9%.
# SW480 rereplic = induces DNA re-replication in SW480 colon adenocarcinoma cells; SW480 DNA re-replication, Hoechst DNA content imaging, 48 h; Potency, µM (highest dose often 46.1 µM), without a hit: at the top dose re-replication activation, usual class: activators; 340,000 compounds, 1.8% hits; also: potency is read from the fitted curve at half-maximal effect; % of control where 0% means no effect; nearly all actives have a fitted effect of over 55% in size
#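 Readout is total intensity of Hoechst-stained nuclei, excited at 405 nm and collected at 500-530 nm. Compound treatment lasted 48 hr at 37 C in 5% CO2 before staining.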
# MCF10A rereplic = DNA re-replication induction in MCF 10a cells | MCF 10A DNA re-replication, Hoechst nuclear intensity, 48 h | Potency, µM (top dose mostly 46.1 µM), for the others: top-dose activity, positive = re-replication, actives largely listed as activators | 350,000 compounds, 2.9% hits; also: potency is read from the fitted curve at half-maximal effect; % of control where 0% means no effect; nearly all actives have a fitted effect of over 50% in size
# IL-1B inflam inh = blocks inflammasome-driven IL-1 beta release; THP-1 LPS/ATP IL-1B secretion, AlphaLISA, 16 h; stronger effect = lower value; activity change, % at 57.5 µM; 360,000 compounds, 4.7% hits; AID 743279; in the data active = activity change below about -50%; inconclusive = mostly about -30% to -49%; also: % is scaled to controls: 0 for no effect and ±100 for the full control effect
#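 Secreted IL-1B measured by AlphaLISA bead assay after 16 h compound exposure of THP-1 cells; compounds (final up to 57.5 uM) added 1 h before LPS (250 ng/mL) and ATP (1.25 mM) stimulation; lower signal means less secretion.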
# KB-3-1 cytotox = KB-3-1 parental cell cytotoxicity. KB-3-1 viability, CellTiter-Glo ATP luminescence, 72 h. Potency, µM (doses to about 46.1 µM), actives largely listed as cytotoxic. 400,000 compounds, 1.4% hits. AID 1347075; also: potency is read from the fitted curve at half-maximal effect; % is scaled to controls: 0 for no effect and ±100 for the full control effect; nearly all actives have a fitted effect of over 60% in size
#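 Viability of parental KB-3-1 cells, measured by CellTiter-Glo luminescence, followed a 72 h incubation at 37 °C with pinned compounds in phenol-red-free DMEM containing 10% FBS.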
# KB-V1 MDR tox = KB-V1 MDR subline cytotoxicity. KB-V1 MDR cells viability, CellTiter-Glo, 72 h. Potency, µM (top dose mostly 46.1 µM), hits mostly cytotoxic. 400,000 compounds, 3.4% hits; also: potency is read from the fitted curve at half-maximal effect; % is scaled to controls: 0 for no effect and ±100 for the full control effect; nearly all actives have a fitted effect of over 60% in size
#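 Cytotoxicity via CellTiter-Glo luminescence after 72 h compound exposure at 37 degrees C. Cells: drug-selected KB-V1 line, DMEM phenol-red free plus 10% FBS. Compounds tested at multiple concentrations; normalized data fitted to concentration-effect curves.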
# Starred values were filed as active, the others as inactive; i = inactive; ? = inconclusive; . = no result given; ! = not confirmed by another sample; [ ] = another dose, or the depositor's remark. Unless noted, calls follow the shape of the dose curve; as a rule, active = well fitted curve in the direction sought with a large enough effect; inconclusive = small, poorly fitted or top-dose-only effect, or another doubt; inactive = no such curve, though single readings can be large; an effect the other way counts as inactive or inconclusive.
SMILES,SW480 rereplic,MCF10A rereplic,IL-1B inflam inh,KB-3-1 cytotox,KB-V1 MDR tox
Cc1cccc(-c2nc(CN3C(=O)CN=C(c4ccccc4)c4ccccc43)c(C)o2)c1,.,.,.,i,i
Cc1ccc(C2=NCC(=O)Nc3ccc(Br)cc32)cc1,1%,?,25,i,i
COC(=O)[C@@]1(C)[C@H]2C(=O)N(Cc3ccccc3)C(=O)[C@H]2[C@H]2CN=C(SCc3ccc(Cl)cc3)N21,?,26%,0,i,i
O=C(C1CC(c2ccc(F)cc2)=NO1)N1CCC2(CC1)OCCO2 (stereo not given),-3%,7%,-13,i,i
CCCNC(=O)c1c(N)n(Cc2ccco2)c2nc3ccccc3nc12,?,2.1µM*,-89*,i,i
C=CCNC(=O)c1c(N)n(CCN2CCOCC2)c2nc3ccccc3nc12,8%,5.8µM*,?,i,i
CN1C[C@H](C(=O)N[C@]2(C)O[C@@]3(O)[C@@H]4CCCN4C(=O)[C@H](Cc4ccccc4)N3C2=O)C=C2c3cccc4[nH]cc(c34)C[C@H]21,15%,-9%,.,.,.
COc1ccc2c(c1OC)CN1CCc3cc4c(cc3[C@H]1C2)OCO4,-11%,-28%,-4,i,i
CCOC(=O)[C@]12Cc3cc(Cl)ccc3[C@H]1N(Cc1ccccc1)C(=O)c1ccccc12,2%[9.22 µM],-49%,-15,?,23µM*!
CCCN1CCCC2Cc3nc(N)ncc3CC21 (stereo not given),-2%,0%,.,.,.
C#CCOc1cc(C2C3=C(COC3=O)Nc3cc4c(cc32)OCO4)ccc1OC (stereo not given),2.1µM*,?,85,i,?
O=C1C=C2C=C[C@@H]3CC2(O1)[C@H]1CCCCN31,-50%,14%,-96*,?,?
C/C(=C\c1ccc(N(C)C)cc1)[N+](=O)[O-],5.8µM*,2.6µM*,-107*,?,?
COC(=O)C1=C(c2ccccc2OCc2ccccc2)C[C@@H]2CC[C@H]1N2C(=O)NCc1ccc(C(C)(C)C)cc1,-3%,?,-21,?,i
c1ccc2c(c1)OCC(C1=NCCN1)O2 (stereo not given),?,18µM*!,-79*,?,i
O=C1C(=O)c2cccc3cccc1c23,?,-1%,5,16µM*,?
CNC(=O)Oc1ccc(-c2cn3cc(C)ccc3n2)cc1,?,8%,?,i,18µM*
O=C(/C=C/c1ccc2c(c1)OCO2)c1c(O)n(CCC2=CCCCC2)c(=O)[nH]c1=O,0%,1.8µM*,0,?,7.3µM*
C=CCn1c(O)c(C(CC)=NCCC2=CCCCC2)c(=O)[nH]c1=O,-20%,14%,30,i,8.9µM*
COCCCNC(=O)c1c(N)n(Cc2ccco2)c2nc3ccccc3nc12,9.2µM*,12µM*,-55*,i,i
Nc1ccc(N)cc1,12%,-10%,.,.,.
O=C1NC(=O)N(Cc2ccccc2)C(=O)/C1=C\C=C\c1ccco1,-18%,12µM*,-212*,i,?
COc1ccccc1NP1(=O)OCC(C)([N+](=O)[O-])CO1 (stereo not given),-3%,1%,23,i,i
O=C1NC(=O)N(Cc2ccccc2)C(=O)/C1=C/c1cnc(-c2ccccc2)nc1,-88%,-11%,30,i,i
CNC(=O)Oc1cccc(-c2cn3cc(Cl)ccc3n2)c1,-460%,2%,-7,i,i
SMILES,SW480 rereplic,MCF10A rereplic,IL-1B inflam inh,KB-3-1 cytotox,KB-V1 MDR tox
COc1ccc(/C=C/C(=O)c2c(O)n(CCC3=CCCCC3)c(=O)[nH]c2=O)cc1,-1%,7.3µM*,-16,21µM*,10µM*
COC1=C[C@@H]2C3=C([C@@H]2C1=O)[C@@H](NC(C)=O)CCc1cc(OC)c(OC)c(OC)c13,-37%,-7%,10,i,i
O=[N+]([O-])c1ccc(Cl)c([N+](=O)[O-])c1,?,?,-110*,?,16µM*
Cc1c(P(=S)(c2ccccc2)c2ccccc2)[n+]2ccccc2n1C,-18%,0.73µM*,-1,2.6µM*!,?
CCOC(=O)CC(NC(=O)C(Cc1ccc(N(CCCl)CCCl)cc1)NC(C)=O)C(=O)OCC (stereo not given),?,?,-79*,i,i
COc1ccc(CC(=O)N2C[C@H]3C[C@@H](C2)c2cccc(=O)n2C3)cc1,-3%,-7%,-6,i,i
CCCCCn1c(=O)c(C(=O)Nc2cnccn2)c(O)c2ccccc21,25%,16µM*,82,?,16µM*
CN(C)c1ccc(/C=C/[N+](=O)[O-])cc1,?,0%,-64*,i,i
C=C1C(=O)OC2CC(C)C3C=CC(=O)C3(C)C(O)C12 (stereo not given),?,18%,-101*,3.3µM*,3.7µM*
Cc1cc([N+](=O)[O-])c(Cl)cc1NC(=O)C(C)C,3%,1%,-9,i,i
CCCCn1c(O)c(C(=O)/C=C/c2ccc3c(c2)OCO3)c(=O)[nH]c1=O,?,?,-73*,?,?
COCOC1CCC2C3CCC4=CC(=O)CCC4=C3C=CC12C (stereo not given),0%,-1%,9,i,?
Cc1ccc(-n2c(/C=C/c3ccccc3)nc3ccccc3c2=O)cc1C,.,.,.,i,i
Cc1ccc(C(=O)N[C@@H](C)CN2C3=NC[C@H](Cc4ccccc4)N3C[C@H]2Cc2ccc(O)cc2)cc1Br,13µM*,?,-14,?,i
C=C1C(=O)O[C@H]2[C@H]1[C@H](OC(=O)CC(=O)O[C@@H]1C[C@@H](C)[C@@H]3C=CC(=O)[C@@]3(C)[C@H]3OC(=O)C(=C)[C@H]13)C[C@@H](C)[C@H]1C=CC(=O)[C@]12C,2%,2.3µM*,-105*,i,i
CC(C)OC(=O)c1c(N)n(Cc2ccco2)c2nc3ccccc3nc12,15%,-4%,-19,i,i
CCOP(=O)(OCC)C(NC(=O)c1cccc2ccccc12)C(Cl)(Cl)Cl (stereo not given),8%,?,i,i,i
CCOc1cc(C2C(C#N)=C(N)Oc3c2c(=O)oc2ccccc32)ccc1OC(=O)c1cccs1 (stereo not given),1%,3%,-4,i,i
NC(=O)c1c(Br)n(C2OC(CO)C(O)C2O)c2ncnc(N)c12 (stereo not given),?,2.3µM*,-76*,4.1µM*,9.2µM*
Cc1ccc(C2C(=O)NC(=O)NC2=O)cc1,18µM*,-2%,0,i,i
